The list is not random: actives were taken first. Their share in the collection is about 3.5%.
M1 PAM = potentiates human M1 receptor response to acetylcholine | activation, % at 3 µM | AID 588819 | CHO-K1 hM1, Fluo-8 calcium fluorescence, ACh EC20; 0% = ACh EC20, 100% = maximal ACh | hit rate 0.088% among 360,000; in the data active means activation above about 19%, passing the limit was not always enough
Target sequence (P11229 whole entry, looked up): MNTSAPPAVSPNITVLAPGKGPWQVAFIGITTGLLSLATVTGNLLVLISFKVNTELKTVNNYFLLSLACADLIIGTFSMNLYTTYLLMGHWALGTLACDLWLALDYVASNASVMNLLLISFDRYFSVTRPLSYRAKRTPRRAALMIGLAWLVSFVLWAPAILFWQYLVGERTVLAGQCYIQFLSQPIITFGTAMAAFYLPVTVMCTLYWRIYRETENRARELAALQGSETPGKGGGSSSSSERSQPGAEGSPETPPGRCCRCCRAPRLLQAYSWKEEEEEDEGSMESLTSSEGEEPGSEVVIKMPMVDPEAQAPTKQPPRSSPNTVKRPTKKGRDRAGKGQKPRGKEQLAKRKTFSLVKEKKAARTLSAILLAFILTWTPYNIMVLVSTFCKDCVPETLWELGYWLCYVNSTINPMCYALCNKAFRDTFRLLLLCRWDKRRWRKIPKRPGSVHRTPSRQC
Myeloid diff MLP = promotes myeloid progenitor differentiation; calls only at 10 µM; ER-HoxA9 myeloid progenitors, lysozyme-GFP differentiation, flow cytometry; hit rate 1% among 360,000;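 active means normalized GFP-positive differentiation at or above the plate's own cutoff, the solvent-only control mean plus 3 SD; inconclusive means no clear call, values can overlap the other calls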;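 further: cells exposed to compound for four days before flow analysis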
CHRM1 agonist = agonists of human M1 muscarinic receptor; CHO-K1 hM1, Fluo-8 calcium fluorescence, agonist mode; 0% DMSO, 100% acetylcholine EC100; activation, % at 3 µM; hit rate 0.33% among 360,000;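 active means activation above the run's mean compound activation plus 3 SD, cut at about 16% in these data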;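 further: peak over basal fluorescence ratio within a 140 s kinetic read after compound addition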
ATG4B inhibitor = blocks human ATG4B protease cleavage of LC3 substrate; Q9Y4P1; ATG4B cleavage of LC3-PLA2, NBD-HPC fluorescence, 1 h; inhibition, % at 8.33 µM; hit rate 0.51% among 340,000; AID 504462; in the data active means inhibition above about 40%
SKN-1 inh = inhibitors of C. elegans SKN-1; C. elegans VP596 Pgst-4::GFP/RFP ratio, acrylamide-induced, 24 h; inhibition, % at 21.8 µM; hit rate 0.49% among 360,000;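 active means interference check ratio from 0.5 to 1.5 plus GFP to RFP signal ratio inhibition reaching or exceeding a fixed threshold, cut at about 30% in these data, passing the limit was not always enough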
M1 antag = human CHRM1 antagonism; CHO-K1 hM1, Fluo-8 calcium fluorescence, ACh EC80 antagonist; hit rate 1.3% among 360,000; P11229; inhibition, % at 3 µM;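 active means percent inhibition above its own plate's cutoff, namely the mean of that plate's compound wells plus 3 SD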;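 further: peak over basal fluorescence ratio during 140 s after agonist addition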
A number is an active result; n = inactive; u = inconclusive; x = no result shown; + = active, no number.

SMILES	M1 PAM	Myeloid diff MLP	CHRM1 agonist	ATG4B inhibitor	SKN-1 inh	M1 antag
COc1cc(/C=C2\C(=N)N3N=C(C)SC3=NC2=O)cc(OC)c1OCCOc1ccccc1C	n	n	n	n	n	n
CCCCOCCCNc1ncnc2c1[nH]c1ccccc12	n	u	n	n	n	35
O=[N+]([O-])c1ccc(OCCCOc2cccc3cccnc23)cc1	n	n	n	n	n	n
CCC(=O)N1CCc2cc(S(=O)(=O)Nc3ccc4c(c3)OCCO4)ccc21	n	n	n	n	n	n
O=C(CCN1C(=O)c2ccccc2S1(=O)=O)Nc1ccc(F)c([N+](=O)[O-])c1	n	n	n	n	n	n
CCOc1ccc2nc(SCC(=O)N3c4ccccc4Sc4ccccc43)c(C#N)cc2c1	n	+	n	n	n	n
O=c1cc(-c2ccccc2Cl)c2c([nH]1)CCC2	n	n	n	n	67	n
Cc1cccc(C)c1NC(=O)N1CCC(c2nc3ccccc3o2)CC1	n	n	n	n	n	27.6
CN1CCN(c2nc3c(c(=O)n(C)c(=O)n3C)n2Cc2ccccc2Cl)CC1	n	n	n	n	n	57
COCOc1cccc(CN2CCC(C)(Oc3ccc(C(C)=O)cc3)C2)c1 (stereo not drawn)	n	n	n	x	n	29.0
Cn1c(N2CCN(C(c3ccccc3)c3ccccc3)CC2)nc2ccccc21	n	n	n	n	n	32
C#CCOCCOCCOCCNc1nc(N2CCN(C(=O)CCCCCCCCCCNC(=O)[C@@H](CCC(=O)O)n3cc(CCCCCN)nn3)CC2)nc(N2CCN(C(=O)CCCCCCCCCCNC(=O)[C@H](CO)n3cc(CCCCCN)nn3)CC2)n1	n	n	n	n	n	n
OC[C@@H]1CN(CCN2CCOCC2)C[C@H](n2cnc3c(NCc4ccco4)ncnc32)O1	n	n	n	x	n	n
CCOc1ccc(-n2c(=S)sc3c(=O)[nH]c(SCC(=O)NC(C)CC)nc32)cc1 (stereo not drawn)	n	n	n	n	n	n
COc1cc(C=NNC(=O)C(=O)Nc2cccc(Cl)c2)cc(OC)c1O	n	+	n	x	n	n
CC(C)(C)c1ccccc1OCCN1CCCC1	n	n	n	n	n	43
Cc1ccc2c(CC(=O)Nc3ccc4nc(N5CCOCC5)sc4c3)coc2c1	n	n	n	x	n	n
CCN(CC)c1ccc(NC(=O)CSC(=O)c2ccccc2)cc1	n	+	n	n	n	n
COC(=O)C(C(=O)OC)c1ccccc1NS(=O)(=O)c1ccc(C)cc1	x	n	x	x	n	x
CCOC(=O)c1c(NC(=O)C2CC(Cl)=CCC2C(=O)O)sc2c1CCCCC2 (stereo not drawn)	n	n	n	n	n	n
CCOC(=O)C1=C(O)c2ccccc2C(=O)/C1=C\c1ccc(CC)cc1	n	+	n	n	n	n
CN1CCC2(CC1)N=C(c1ccc(F)cc1)C(=S)N2C(=O)c1ccccc1	n	n	n	n	n	44.5
COCC(C)NC(=O)c1ccc(CN2CCc3ccccc3C2)cc1 (stereo not drawn)	n	n	n	n	n	65
Cc1cccc(N2CC(C(=O)NCCC3=CCCCC3)CC2=O)c1C (stereo not drawn)	n	n	n	n	n	n
CCCCN(C(=O)c1cccc(S(=O)(=O)N(C)c2ccc(C)cc2)c1)c1c(N)n(CC(C)C)c(=O)[nH]c1=O	n	n	n	n	n	n
SMILES	M1 PAM	Myeloid diff MLP	CHRM1 agonist	ATG4B inhibitor	SKN-1 inh	M1 antag
CCOC(=O)N1CCC(N2CCN(S(=O)(=O)c3ccc4ccccc4c3)CC2)CC1	n	n	n	n	n	n
Cc1ccc(CN2C(=O)N/C(=C\c3ccc(N4CCOCC4)cc3)C2=O)cc1	n	n	n	n	n	n
CS(=O)(=O)N1N=C(c2ccccc2)CC1c1ccc2c(c1)OCO2 (stereo not drawn)	n	+	n	n	n	n
Cc1c(Cl)c([N+](=O)[O-])nn1CCCC(=O)Nc1cccnc1	n	n	n	n	n	n
COCCNC(=O)c1ccc(N2CC3CC(C2)c2cccc(=O)n2C3)c(NC(=O)c2c(F)cccc2F)c1 (stereo not drawn)	n	n	n	n	n	n
Cc1nc2ccccc2nc1OCc1ccccc1	n	n	n	n	47	n
CCC(C)(C)n1nnnc1C(C(C)C)N(CCCO)Cc1cc2cc(C)ccc2[nH]c1=O (stereo not drawn)	n	n	n	n	43.7	n
